Experimental findings from PubChem BioAssay are described below.

Activity calls are given as the source filed them.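 How the source made its calls, unless noted: active means visual image review flags a hit and inhibition of aggregation exceeds 20%; inconclusive means visual hit but inhibition at or below 20%; inactive means no hit on visual image review.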

Assay [1] in a line: inhibitors of TNFa-induced NFkB p65 translocation, primary screen, imaging, HUVEC, MLSMR starter and 10KST1 sets (AID 438;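 active means inhibition above 20% together with a positive visual image hit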;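 further: compound added about 3h40 before a 20 min TNFalpha stimulation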;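 on inhibition: signal is the nuclear over cytoplasmic p65 intensity ratio per well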). The settings on record: HUVEC TNFa-induced p65 nuclear translocation; cell count: measured here: nuclei count (cytotoxicity indicator), at 2.08 µM; inhibition: at 2 µM, stronger effect = higher value, 0% TNFa-plus-vehicle, 100% no-TNFa wells.
Assay [2] in a line: inhibitors of mutant huntingtin aggregation, primary screen, imaging, exon1htt(103Q)mCFP cells, high-content imaging (AID 483).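 Further: compound exposure lasted 3 days before fixation.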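 On nuclei count: percent of the per-plate median nuclei count of sample wells.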 The conditions noted are these: exon1htt(103Q)mCFP cell line, aggregate imaging, at 2 µM; inhibition of aggregation: stronger effect = higher value; nuclei count: measured here: cell count, toxicity.
Assay [3] can be described thus: inhibitors of E-selectin induction by TNFa, primary screen, imaging, HUVEC, immunofluorescence, MLSMR starter and 10KST1 sets (AID 487;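 active means visually confirmed hit in the image check and inhibition above 20%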;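 on inhibition: signal is fraction of cell area covered by stained E-selectin grains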;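 on nuclei count: 100% = median nuclei count of all wells on the same plate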). The conditions noted are these: HUVEC TNFalpha-induced E-selectin immunofluorescence imaging, at 2 µM; inhibition: stronger effect = higher value; nuclei count: measured here: cell number, toxicity.
Assay [4] has as its target Voltage-gated potassium channel subunit beta-2 (Rattus norvegicus) (UniProt P62483). Description: KvBeta enzyme negative modulators, primary screen, biochemical, NADPH fluorescence (AID 622;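 active means fluorescence slope higher than the sample average by over 3 SD, cut at about -0.22 in these data, passing the limit was not always enough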;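 further: slope of raw intensity against log time taken from 70 to 1610 s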). The conditions noted are these: recombinant KvBeta, 4-cyanobenzaldehyde reduction, at 10 µM, stronger effect = higher value.
For assay [5] the target is unchanged. Nature of the assay: KvBeta positive modulators, primary screen, biochemical, NADPH fluorescence (AID 623;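 active means NADPH fluorescence slope more negative than the mean of all samples by about 3 SD, 99.7% confidence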;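 further: fluorescence intensity change per second fitted from 20 to 320 s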). The settings on record: Recombinant KvBeta, NADPH fluorescence decrease slope, 10 min; at 10 µM; stronger effect = lower value.
Assay [6] addresses Alpha-2C adrenergic receptor (Homo sapiens) (UniProt P18825). Nature of the assay: modulators of alpha2C/GIRK thallium flux, primary screen, cell-based, HEK293 alpha2C/GIRK1/2 (AID 624;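 active means fluorescence slope after compound addition differing from the mean of all screened samples at 99.7% confidence, in either direction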;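 further: slope of fluorescence ratio to pre-addition baseline per second over 15 to 24 s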). The conditions noted are these: thallium flux BTC fluorescence, at 10 µM, actives lie on both sides.
Assay [7] is described as follows: inhibitors of Sendai virus-induced IRF3 signaling, primary screen, TLR/RLR signaling modifier project, cell-based, Sendai virus stimulus, luciferase, 10K MLSCN set (AID 602276;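 active means inhibition at or above 50% at 10 µM; inactive means inhibition below 50%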;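 further: firefly luciferase from ISG56 promoter only with Renilla not read in this screen; 0% = Sendai virus plus DMSO and 100% = medium plus DMSO without virus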). The settings on record: HEK293 RL24 IRF3 luciferase reporter, at 10 µM, stronger effect = higher value.
Assay [8] can be described thus: inhibitors of poly I:C-induced TLR3 signaling, primary screen, cell-based, poly I:C stimulus, luciferase, 10K MLSCN set (AID 602277;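 active means inhibition of the reporter signal at or above 50%; inactive means inhibition below 50%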). The conditions noted are these: HEK293-TLR3 RL24 IRF3 luciferase reporter, at 10 µM, stronger effect = higher value.

Chain of Alpha-2C adrenergic receptor (Homo sapiens) (P18825 whole entry, looked up): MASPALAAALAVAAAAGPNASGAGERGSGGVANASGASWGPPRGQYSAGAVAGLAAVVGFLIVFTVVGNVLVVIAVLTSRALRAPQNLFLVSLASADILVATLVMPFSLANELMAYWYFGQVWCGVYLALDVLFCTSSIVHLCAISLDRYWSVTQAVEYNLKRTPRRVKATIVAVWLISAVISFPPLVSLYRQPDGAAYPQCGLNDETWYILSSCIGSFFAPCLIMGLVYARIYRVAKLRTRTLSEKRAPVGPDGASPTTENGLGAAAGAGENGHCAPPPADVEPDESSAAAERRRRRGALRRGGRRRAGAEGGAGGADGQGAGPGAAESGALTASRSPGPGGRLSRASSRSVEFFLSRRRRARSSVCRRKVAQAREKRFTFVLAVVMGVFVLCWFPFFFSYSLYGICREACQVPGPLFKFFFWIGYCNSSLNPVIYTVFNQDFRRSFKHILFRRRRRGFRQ
Chain of Voltage-gated potassium channel subunit beta-2 (Rattus norvegicus) (P62483 whole entry, looked up): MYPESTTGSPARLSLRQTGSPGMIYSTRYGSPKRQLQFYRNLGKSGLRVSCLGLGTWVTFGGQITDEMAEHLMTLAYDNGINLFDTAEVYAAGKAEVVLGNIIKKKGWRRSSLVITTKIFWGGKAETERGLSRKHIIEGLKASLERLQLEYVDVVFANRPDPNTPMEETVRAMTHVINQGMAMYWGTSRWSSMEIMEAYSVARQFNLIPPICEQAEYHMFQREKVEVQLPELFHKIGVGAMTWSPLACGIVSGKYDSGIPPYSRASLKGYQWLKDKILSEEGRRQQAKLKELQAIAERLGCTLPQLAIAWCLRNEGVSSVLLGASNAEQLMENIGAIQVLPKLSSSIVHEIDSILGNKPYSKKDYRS

One may read the inhibition as the drop in the measured response relative to a control, in per cent. Take `COc1ccc(N2CCN(c3ccc(NC(=O)C4CCCCC4)cc3C#N)CC2)cc1`: in assay [1], the cell count is 676. Also, the inhibition is -0.6% (inactive) in assay [1], -14.3% (inactive) in assay [3], 4.18% (inactive) in assay [7] and 7.51% (inactive) in assay [8]. The inhibition of aggregation in assay [2] is -30.8% (inactive). The results for the nuclei count in assay [2] and in assay [3] were 104% and 121%, respectively. Also, the fluorescence slope in assay [4] was -0.586 (inactive). Further, in assay [5], the NADPH fluorescence slope is -1.7e-05 (inactive). Further, the slope in assay [6] was 0.00529 (inactive).

Take `Cn1cnc2cc(NC(=O)c3ccc(Cl)cc3)ccc21`: the cell count in assay [1] was 829. The inhibition in assay [1] was 6.9% (inactive); in assay [3], 3.1% (inactive); in assay [7], -39.3% (inactive); in assay [8] it was -143% (inactive). The inhibition of aggregation in assay [2] was 22.8% (inactive). Besides, the nuclei count in assay [2] turned out to be 74.5%; in assay [3], 106%. Moreover, in assay [4], the fluorescence slope is -0.387 (inactive). The NADPH fluorescence slope in assay [5] is 2.4e-05 (inactive). Besides, the slope in assay [6] was 0.00603 (inactive).

Take `CCc1ccc(C=NC23CN4CN(CN(C4)C2)C3)s1`: in assay [1], the cell count was found to be 319. Moreover, the inhibition is -14.4% (inactive) in assay [1], -41.8% (inactive) in assay [3], -1.05% (inactive) in assay [7] and -0.158% (inactive) in assay [8]. Besides, the inhibition of aggregation in assay [2] was -5.7% (inactive). The nuclei count turned out to be 106% in assay [2] and 122% in assay [3]. Moreover, the fluorescence slope in assay [4] was -0.438 (inactive). Moreover, the NADPH fluorescence slope in assay [5] is 5.9e-05 (inactive). For the same compound, in assay [6], the slope is 0.00606 (inactive).

In the case of `CCC(C)NC(=O)c1cc(CC(C)C)on1` (centres undefined), the cell count in assay [1] is 880. The inhibition in assay [1] is 3.5% (inactive); in assay [3], -78.2% (inactive); in assay [7] it was -59.4% (inactive); in assay [8], -111% (inactive). In addition, the inhibition of aggregation in assay [2] was 21.8% (inactive). Moreover, the nuclei count in assay [2] was 80.5%; in assay [3] it was 127%. For the same compound, the fluorescence slope in assay [4] is -0.61 (inactive). The NADPH fluorescence slope in assay [5] was -1.9e-05 (inactive). For the same compound, the slope in assay [6] was 0.00602 (inactive).

Turning to `CC(C)CCNc1cc(=O)n(C)c(=O)n1C`, the cell count in assay [1] was found to be 686. The inhibition in assay [1] is -3.9% (inactive); in assay [3], 28.9% (inactive); in assay [7], 0.49% (inactive); in assay [8] it was 8.23% (inactive). In addition, in assay [2], the inhibition of aggregation was -15.5% (inactive). The nuclei count in assay [2] amounted to 108%; in assay [3], 88%. For the same compound, in assay [4], the fluorescence slope was -0.459 (inactive). The NADPH fluorescence slope in assay [5] was 5e-05 (inactive). Besides, in assay [6], the slope was 0.00778 (inactive).

For `COC(=O)c1cc(Br)c(=O)n(-c2ccc(OC)cc2)c1`, the cell count in assay [1] stood at 542. The inhibition in assay [1] is -0.5% (inactive); in assay [3], 25.8% (inactive); in assay [7], 12.6% (inactive); in assay [8] it was 23.2% (inactive). Further, the inhibition of aggregation in assay [2] is -13.6% (inactive). The nuclei count in assay [2] was found to be 108%; in assay [3] it was 112%. The fluorescence slope in assay [4] is -0.503 (inactive). In addition, the NADPH fluorescence slope in assay [5] is -3.9e-05 (inactive). Also, the slope in assay [6] is 0.00452 (inactive).

For `COc1ccc(C(=O)Nc2ccc(C)cn2)c(OC)c1`, the cell count in assay [1] was 283. For the same compound, the inhibition in assay [1] is 14.7% (inactive); in assay [3], -3.2% (inactive); in assay [7], -3.57% (inactive); in assay [8], 53.3% (active). Besides, the inhibition of aggregation in assay [2] is -14.1% (inactive). In addition, the results for the nuclei count in assay [2] and in assay [3] were 79% and 101%, respectively. Also, the fluorescence slope in assay [4] is -0.469 (inactive). For the same compound, in assay [5], the NADPH fluorescence slope was -3.9e-05 (inactive). For the same compound, the slope in assay [6] is 0.00731 (inactive).

`Cc1cc(C)n(-c2ccc(C(=O)Nc3ccc4c(c3)OCCO4)cc2)n1`: the cell count in assay [1] was 529. The inhibition was -16.3% (inactive) in assay [1], 11.9% (inactive) in assay [3], -19.7% (inactive) in assay [7] and -108% (inactive) in assay [8]. The inhibition of aggregation in assay [2] is -2.4% (inactive). The nuclei count amounted to 103% in assay [2] and 110% in assay [3]. Besides, the fluorescence slope in assay [4] is -0.254 (inactive). Besides, in assay [5], the NADPH fluorescence slope is -2.3e-05 (inactive). For the same compound, in assay [6], the slope is 0.00537 (inactive).

Consider `CC(C)CNS(=O)(=O)c1ccc(CCC(=O)N2CCOCC2)cc1`, for which the cell count in assay [1] stood at 647. The inhibition in assay [1] was 1.1% (inactive); in assay [3], -45.6% (inactive); in assay [7], 8.44% (inactive); in assay [8], 21.1% (inactive). Moreover, in assay [2], the inhibition of aggregation was -3% (inactive). Moreover, the nuclei count in assay [2] and in assay [3] was 104% in each case. In assay [4], the fluorescence slope was -0.471 (inactive). Moreover, the NADPH fluorescence slope in assay [5] was -4.8e-05 (inactive). The slope in assay [6] was 0.00694 (inactive).
